Results: PubChem BioAssay (EPA / NIEHS)
Activity calls are given as the source filed them. Rule for the calls: active = hit-call score of the fitted dose curve at least 0.9, where 1 is the maximum; inactive = score below 0.9.

Columns and labels:
Conditions in all cases: mRNA level, 48 h; actives raise or lower the signal
[1] = read-out: NAD(P)H dehydrogenase [quinone] 1 (NQO1), NQO1 (gene 1728); test: LTEA_HepaRG_NQO1: Life Technologies and Expression Analysis (LTEA) Assay for NAD(P)H dehydrogenase [quinone] 1 (NQO1) using HepaRG (AID 2283526)
Procedure, shortened: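 qRT-PCR read-out (Fluidigm TaqMan), normalized to three housekeeping genes, after 48 h chemical exposure of HepaRG cells. Concentrations: eight points, top 100 uM, half-log steps, 0.5% DMSO vehicle. Gain or loss of signal fitted relative to DMSO.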

[2] = read-out: Nuclear factor erythroid 2-related factor 2 (Homo sapiens) (UniProt Q16236); test: LTEA_HepaRG_NFE2L2: Life Technologies and Expression Analysis (LTEA) Assay for Nuclear factor erythroid 2-related factor 2 (NFE2L2) Transcription Factor using HepaRG (AID 2283527)
Procedure, shortened: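 HepaRG, 48 h dosing, 8-pt half-log series from 100 uM in 0.5% DMSO, duplicates. Read-out: NFE2L2 mRNA by qRT-PCR (ACTB/GAPDH/POLR2A normalization). Bidirectional curve fit vs DMSO baseline.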

[3] = read-out: succinate dehydrogenase complex iron sulfur subunit B (SDHB), SDHB (gene 6390); test: LTEA_HepaRG_SDHB: Life Technologies and Expression Analysis (LTEA) Assay for succinate dehydrogenase complex iron sulfur subunit B (SDHB) using HepaRG (AID 2283528)
Procedure, shortened: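 HepaRG, 48 h exposure, 8-pt half-log series from 100 uM in 0.5% DMSO, duplicates. Readout: SDHB mRNA by Fluidigm qRT-PCR vs housekeeping genes; bidirectional fit relative to DMSO.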

[4] = read-out: Signal transducer and activator of transcription 3 (Homo sapiens) (UniProt P40763); test: LTEA_HepaRG_STAT3: Life Technologies and Expression Analysis (LTEA) Assay for Signal transducer and activator of transcription (STAT3) using HepaRG (AID 2283529)
Procedure, shortened: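 HepaRG, 48 h exposure, 8-pt half-log series (top 100 uM), 0.5% DMSO vehicle, duplicates. Readout: STAT3 transcript by Fluidigm qRT-PCR, housekeeping-normalized; bidirectional fit vs DMSO baseline.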

[5] = read-out: solute carrier (SLCO1B1), SLCO1B1 (gene 10599); test: LTEA_HepaRG_SLCO1B1: Life Technologies and Expression Analysis (LTEA) Assay for solute carrier (SLCO1B1) using HepaRG (AID 2283530)
Procedure, shortened: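 HepaRG, serum-free induction medium, 48 h dosing, 8-pt half-log from 100 uM, 0.5% DMSO vehicle, duplicates. Readout: SLCO1B1 mRNA, qRT-PCR, ACTB/GAPDH/POLR2A normalization; up or down fit vs DMSO.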

[6] = read-out: sulfotransferase 2A1 (SULT2A1), SULT2A1 (gene 6822); test: LTEA_HepaRG_SULT2A1: Life Technologies and Expression Analysis (LTEA) Assay for sulfotransferase 2A1 (SULT2A1) using HepaRG (AID 2283531)
Procedure, shortened: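 Transcript levels of SULT2A1, quantified by qRT-PCR and normalized to three housekeeping genes, serve as the readout. Human HepaRG cultures receive test chemicals for 48 h at up to 100 uM in half-log steps, with 0.5% DMSO vehicle.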

[7] = read-out: Transforming Growth Factor (TGFA), TGFA (gene 7039); test: LTEA_HepaRG_TGFA: Life Technologies and Expression Analysis (LTEA) Assay for Transforming Growth Factor (TGFA) using HepaRG (AID 2283532)
Procedure, shortened: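 qRT-PCR read-out of TGFA transcript, normalized to three housekeeping genes, fitted bidirectionally against 0.5% DMSO baseline. Human HepaRG cultures received chemicals for 48 h at eight half-log concentrations, top 100 uM.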

[8] = read-out: Transforming Growth Factor (TGFB1), TGFB1 (gene 7040); test: LTEA_HepaRG_TGFB1: Life Technologies and Expression Analysis (LTEA) Assay for Transforming Growth Factor (TGFB1) Transporter using HepaRG (AID 2283533)
Procedure, shortened: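 HepaRG, 48 h post-plating, switched to serum-free induction medium; chemicals 100 uM top, half-log, 8 pts, 0.5% DMSO, dup; 48 h exposure; RNA → Fluidigm TaqMan qRT-PCR; norm ACTB/GAPDH/POLR2A; bidirectional fit vs DMSO.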

[9] = read-out: TIMP1, TIMP1 (gene 7076); test: LTEA_HepaRG_TIMP1: Life Technologies and Expression Analysis (LTEA) Assay for TIMP1 using HepaRG (AID 2283534)
Procedure, shortened: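 Readout is TIMP1 mRNA level measured by qRT-PCR and normalized to three housekeeping genes. Human HepaRG cells were treated for 48 h in duplicate at eight concentrations up to 100 uM (0.5% DMSO); gain or loss fitted against DMSO.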

[10] = read-out: Tumor necrosis factor receptor 1 (TNFRSF1A), TNFRSF1A (gene 7132); test: LTEA_HepaRG_TNFRSF1A: Life Technologies and Expression Analysis (LTEA) Assay for Tumor necrosis factor receptor 1 (TNFRSF1A) using HepaRG (AID 2283535)
Procedure, shortened: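 Read-out is TNFRSF1A transcript level by TaqMan qRT-PCR, normalized to three housekeeping genes, scored as gain or loss of signal versus 0.5% DMSO. Human HepaRG cells received test chemicals for 48 h at up to 100 uM (half-log series).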

Measured: AC50

Signal transducer and activator of transcription 3 (Homo sapiens), sequence (P40763 whole entry, looked up): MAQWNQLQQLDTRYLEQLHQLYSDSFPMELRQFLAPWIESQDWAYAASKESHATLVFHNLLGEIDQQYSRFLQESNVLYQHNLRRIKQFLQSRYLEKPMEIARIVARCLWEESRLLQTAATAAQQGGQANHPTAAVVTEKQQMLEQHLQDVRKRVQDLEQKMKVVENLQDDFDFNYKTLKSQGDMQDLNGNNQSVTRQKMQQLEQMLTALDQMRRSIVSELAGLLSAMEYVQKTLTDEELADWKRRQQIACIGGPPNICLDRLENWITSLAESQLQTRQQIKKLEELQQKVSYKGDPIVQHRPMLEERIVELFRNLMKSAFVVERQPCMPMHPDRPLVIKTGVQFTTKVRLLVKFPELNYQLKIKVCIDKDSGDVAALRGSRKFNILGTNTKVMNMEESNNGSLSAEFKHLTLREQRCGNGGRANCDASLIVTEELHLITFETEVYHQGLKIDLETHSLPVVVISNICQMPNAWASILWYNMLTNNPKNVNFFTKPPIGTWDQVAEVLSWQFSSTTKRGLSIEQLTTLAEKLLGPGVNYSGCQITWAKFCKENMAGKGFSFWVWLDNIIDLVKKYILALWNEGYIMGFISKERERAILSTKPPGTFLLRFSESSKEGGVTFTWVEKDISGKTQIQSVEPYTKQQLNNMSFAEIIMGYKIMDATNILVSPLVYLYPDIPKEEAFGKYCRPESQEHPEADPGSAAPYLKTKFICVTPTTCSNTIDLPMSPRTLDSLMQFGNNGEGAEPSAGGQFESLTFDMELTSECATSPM
Nuclear factor erythroid 2-related factor 2 (Homo sapiens), sequence (Q16236 whole entry, looked up): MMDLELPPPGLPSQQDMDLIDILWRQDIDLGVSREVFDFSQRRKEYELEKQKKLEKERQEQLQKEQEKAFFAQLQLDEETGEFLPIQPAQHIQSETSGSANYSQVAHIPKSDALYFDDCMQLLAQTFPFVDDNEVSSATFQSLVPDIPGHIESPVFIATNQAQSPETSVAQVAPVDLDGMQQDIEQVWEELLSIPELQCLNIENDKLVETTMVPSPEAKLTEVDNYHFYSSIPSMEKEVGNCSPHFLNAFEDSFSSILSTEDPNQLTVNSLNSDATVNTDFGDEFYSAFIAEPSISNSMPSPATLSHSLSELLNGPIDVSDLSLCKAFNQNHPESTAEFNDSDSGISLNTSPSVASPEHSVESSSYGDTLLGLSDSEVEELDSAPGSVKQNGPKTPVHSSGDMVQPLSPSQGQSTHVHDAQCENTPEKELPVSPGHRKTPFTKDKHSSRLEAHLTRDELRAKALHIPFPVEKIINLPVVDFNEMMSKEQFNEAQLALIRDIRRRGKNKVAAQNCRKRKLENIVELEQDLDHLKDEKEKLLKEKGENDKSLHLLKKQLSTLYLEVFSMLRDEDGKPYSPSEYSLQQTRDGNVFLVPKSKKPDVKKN

CC(C)(C)c1ccc(CSc2cnn(C(C)(C)C)c(=O)c2Cl)cc1
inactive: [1] | [4] | [8]
active: [2] 26.7 µM | [3] 1.54 µM | [5] 2.34 µM | [6] 22.7 µM | [7] 2.96 µM | [9] 26.9 µM

CCCCNC(=O)OCC#CI
active: [5] 50 µM | [6] 50 µM
inactive: all other assays above

CNC(=O)ON=CC(C)(C)SC
not listed: [10]
inactive: all other assays above

CCCC1COC(Cn2cncn2)(c2ccc(Cl)cc2Cl)O1 (centres undefined)
inactive: [3] | [4] | [9] | [10]
active: [1] 50 µM | [2] 83.6 µM | [5] 62.8 µM | [6] 59 µM | [7] 50 µM | [8] 27.3 µM

CCOC(=O)C(Cl)Cc1cc(-n2nc(C)n(C(F)F)c2=O)c(F)cc1Cl (centres undefined)
not listed: [10]
inactive: all other assays above

C#CCOS(=O)OC1CCCCC1Oc1ccc(C(C)(C)C)cc1 (centres undefined)
active: [1] 22.9 µM | [3] 30.5 µM | [4] 36.3 µM | [5] 29.2 µM | [6] 27.3 µM | [7] 22.2 µM | [8] 50 µM | [9] 26.5 µM
inactive: [2]

O=C(O)COc1nc(Cl)c(Cl)cc1Cl
inactive: all assays above

COc1nc(NC(C)C)nc(NC(C)C)n1
not listed: [10]
inactive: all other assays above

CCc1nn(C)c(C(=O)NCc2ccc(C(C)(C)C)cc2)c1Cl
active: [1] 50 µM | [2] 10.6 µM | [5] 31.3 µM | [6] 26.8 µM | [7] 16.4 µM | [8] 50 µM | [9] 28 µM
inactive: [3] | [4]

COc1cnc(OC)n2nc(NS(=O)(=O)c3c(OCC(F)F)cccc3C(F)(F)F)nc12
not listed: [10]
inactive: all other assays above

CC(Oc1ccc(Cl)cc1Cl)C(=O)O (centres undefined)
not listed: [10]
inactive: all other assays above

CCCCNC(=O)n1c(NC(=O)OC)nc2ccccc21
inactive: all assays above

N#Cc1nn(-c2c(Cl)cc(C(F)(F)F)cc2Cl)c(N)c1S(=O)C(F)(F)F (centres undefined)
active: [1] 81.6 µM | [2] 83 µM | [5] 36.2 µM | [6] 50.2 µM | [7] 33.2 µM | [9] 66.7 µM
inactive: [3] | [4] | [8]

Oc1ccccc1-c1ccccc1
inactive: all assays above

Cc1ccc(-c2c(Cl)nc(C#N)n2S(=O)(=O)N(C)C)cc1
active: [3] 2.73 µM | [4] 18.4 µM | [5] 31.1 µM | [6] 10.3 µM | [9] 22.4 µM
inactive: [1] | [2] | [7] | [8]

CC1COC(Cn2cncn2)(c2ccc(Oc3ccc(Cl)cc3)cc2Cl)O1 (centres undefined)
inactive: [1] | [4]
active: [2] 19.7 µM | [3] 84.8 µM | [5] 12.8 µM | [6] 19.6 µM | [7] 13.6 µM | [8] 89.8 µM | [9] 77 µM

COP(=S)(OC)Oc1nc(Cl)c(Cl)cc1Cl
inactive: all assays above

CN(C)C(=S)SSC(=S)N(C)C
not listed: [10]
inactive: all other assays above

COc1ccc(C(c2ccc(OC)cc2)C(Cl)(Cl)Cl)cc1
active: [2] 12.7 µM | [3] 33.2 µM
inactive: all other assays above

CNC(=S)S
inactive: all assays above

CCOP(=S)(OCC)SCn1c(=O)oc2cc(Cl)ccc21
inactive: all assays above

C=CCC1=C(C)[C@@H](OC(=O)[C@@H]2[C@@H](C=C(C)C)C2(C)C)CC1=O
not listed: [4] | [10]
inactive: all other assays above

OC(c1ccc(Cl)cc1)(c1cncnc1)c1ccccc1Cl (centres undefined)
inactive: [1] | [3] | [4]
active: [2] 44.6 µM | [5] 85.2 µM | [6] 77 µM | [7] 77.5 µM | [8] 50 µM | [9] 50 µM

CCOc1cc(Oc2ccc(C(F)(F)F)cc2Cl)ccc1[N+](=O)[O-]
active: [2] 21.9 µM | [5] 20.6 µM | [6] 35.3 µM | [7] 15.3 µM | [8] 19 µM
inactive: [1] | [3] | [4] | [9]

CC(C)Oc1cc(-n2nc(C(C)(C)C)oc2=O)c(Cl)cc1Cl
active: [6] 80.9 µM
inactive: all other assays above
